# In PubChem BioAssay AID602449 (Sanford-Burnham Center for Chemical Genomics, 2012):
# In all, about 360,000 compounds went through this assay and about 5,000 (1.4%) were called active. The sample holds actives, similar compounds and a random draw of the others, so the mix is not that of the screen. A number with no mark means an inactive call.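 How the source made its calls: active means inhibition of 50% or more, scaled per plate between neutral and stimulator controls; inactive means the rest.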
# Test: mitochondrial permeability transition pore inhibitors, primary screen, biochemical, isolated mouse mitochondria, absorbance (AID 602449);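 further: 0% = DMSO wells given calcium and 100% = 1 mM EGTA wells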
# Conditions: Ca2+ swelling absorbance, 30 min, at 10 µM, active compounds read high
row,Structure (SMILES),inhibition
1,COc1cccc(CNc2nc3cc(-c4csc5ccccc45)sc3c(=O)n2C)c1,2.5%
2,Cc1cc(C(=O)CSc2nc(N)cc(=O)[nH]2)c(C)n1-c1cccc(F)c1,63.2% (active)
3,CC(=O)c1c(C)[nH]c(C(=O)Nc2cc(S(=O)(=O)N(C)C)ccc2C)c1C,-1.8%
4,FC(F)Oc1ccc(NC(=S)NCc2ccco2)cc1Cl,86.1% (active)
5,COc1cc(/C=N/N=C(\N)c2nonc2N)cc(OC)c1OC,-1.6%
6,NC[C@H](Cc1ccccc1)NCCc1cc(C(F)(F)F)cc(C(F)(F)F)c1,88.5% (active)
7,Cc1nc2c(OCc3ccc(Cl)cc3Cl)cccn2c1N(C)CC1CC1,82.3% (active)
8,CC(=O)Nc1cc(-c2ccc(N3CCN(C)CC3)cc2)cn2c(-c3cccc(C(=O)N(C)C)c3)cnc12,0.5%
9,COc1ccccc1N(CC(=O)Nc1ccc(C(F)(F)F)cc1)S(C)(=O)=O,-0.2%
10,CCN(CC)CCNCC(=O)Nc1ccc(Oc2ccccc2)cc1,1.8%
11,Cn1nnnc1SCC(=O)Nc1cccc(S(=O)(=O)N2CCCCC2)c1,-0.1%
12,CCc1ccccc1NC(=O)CN(C)C(=O)COc1ccc(C)nc1[N+](=O)[O-],14.3%
13,CCOC(=O)N1CCN(C(=O)C2CCN(S(=O)(=O)c3cc(Cl)ccc3OCC)CC2)CC1,-0.2%
14,CC/C(=N\NC(=O)c1ccccc1Cl)c1ccc(Br)s1,-0.9%
15,CCCCNC(=S)NNC(=O)c1cc(C)on1,-1.2%
16,Fc1ccc2[nH]c3c(N4CCSCC4)ncnc3c2c1,80.7% (active)
17,COc1ccc(C(=O)CSc2n[nH]c(N)n2)cc1,-1%
18,COc1cccc(-c2cnc3c(NC(C)=O)cc(-c4cc(F)ccc4OC)cn23)c1,-0.3%
19,Cc1c(NC(=S)Nc2ccccc2)c(=O)n(-c2ccccc2)n1C,0.8%
20,O=C(OC1CCOC1=O)c1cccc(S(=O)(=O)Nc2ccc(F)cc2)c1 (stereo unspecified),2.8%
21,N#Cc1cccc(Nc2c3c(nc4ccccc24)CCCC3)c1,6.5%
22,Nc1nnc(SCC(=O)NCC(=O)Nc2ccc(F)c(F)c2F)s1,-2.5%
23,CC(C)N(C(=O)[C@H]1C[C@H](CC(=O)NC(C)(C)C)C(=O)N2CCc3c([nH]c4ccc(Cl)cc34)[C@]12C)C(C)C,-1.7%

row,Structure (SMILES),inhibition
1,Cc1ccc2nnn(Cc3cccc(C(C)(C)C)c3O)c2c1,93.7% (active)
2,COc1ccc(S(=O)(=O)N2CCCCC2)cc1C(=O)NC1CCS(=O)(=O)C1 (stereo unspecified),0.2%
3,Cc1ccc(C)c(S(=O)(=O)n2cnc3ccccc32)c1,-3.1%
4,CC(C)(C)c1ccc(CCC2OCC(CN3CCOCC3)O2)cc1 (stereo unspecified),3.3%
5,COc1ccc(OCCCC(=O)Nc2nnc(C3CCCO3)s2)cc1 (stereo unspecified),1.4%
6,Cc1nn(-c2ccccc2)c(CC(C)(C)C(=O)O)c1C(=O)O,-5.4%
7,COc1ccc(CC(=O)NC2CCSc3ccccc32)cc1OC (stereo unspecified),-1.7%
8,CC1(C)C2CC=C(/C=N/NC(=O)C3CC3)C1C2 (stereo unspecified),-1.7%
9,C[C@H](NC(=O)NCCc1ccccc1)C(=O)O,-2.9%
10,Cc1ccc(-n2ncc3c(Nc4cccc(C(=O)O)c4)ncnc32)cc1,3.4%
11,CC(=N\NC(=O)c1cc(Br)ccc1O)/C(=N/O)C(=O)Nc1ccccc1,76.8% (active)
12,Cc1cc(Cl)c2oc(C(=O)NC(C)c3ccncn3)c(C)c2c1 (stereo unspecified),-0.4%
13,COC(=O)Cc1ccc(OCC(=O)Nc2ccc(OC(F)(F)F)cc2)cc1,0.1%
14,CCOC(=O)CNC(=O)CSc1ncccc1-c1nc2ccccc2[nH]1,0%
15,NS(=O)(=O)c1ccc2nc(NC(=O)C3=COCCO3)sc2c1,-0.6%
16,CC1CCCC(NC(=O)c2cccc(N3CCCC3=O)c2)C1C (stereo unspecified),-0.6%
17,O=C(CSc1nc(=O)n2ccccc2n1)Nc1ccc2c(c1)OCCO2,-1.6%
18,CCN(CC)CCOC(=O)c1ccc(NC(=O)CNC(=O)c2ccccc2)cc1,-3.4%
19,COC(=O)CNC(c1ccccc1Cl)c1cc(Br)ccc1NC(=O)CCN1CCOCC1 (stereo unspecified),-1%
20,CC(=O)c1c(C)[nH]c(C(=O)OCC(=O)Nc2c(C)cccc2C)c1C,1.5%
21,O=C(c1ccncc1)N1CCN(S(=O)(=O)c2cccc([N+](=O)[O-])c2)CC1,-0.5%
22,CC(Nc1ccccc1)c1cccnc1 (stereo unspecified),-1.4%
23,CCOC(=O)c1c(NC(=O)CNC2CCCc3ccccc32)sc(C(N)=O)c1C (stereo unspecified),0.8%

row,Structure (SMILES),inhibition
1,Cc1ccccc1N1CC(C(=O)Nc2ccc(S(=O)(=O)N3CCCC3)cc2)CC1=O (stereo unspecified),-2.9%
2,CCOc1cc(CNn2c(C)nnc2SCC(=O)NC(C)(C)C)ccc1OCC(=O)NC(C)(C)C,-1.3%
3,COC(=O)[C@@]12C[C@@H](CC(=O)NCCCCc3ccccc3)C(=O)N(Cc3ccccc3)C1=CCC(C)(C)C2,-0.7%
4,Cc1cc(C)c(SCCc2ccncc2)c(C)c1,90.9% (active)
5,CN1CCN(CCCCOc2cccc3ccccc23)CC1,-0.6%
6,O=C(CN1C(=O)NC2(CCCCCCC2)C1=O)NCc1ccc(F)cc1,-0.5%
7,COc1ccc(CNc2nccs2)cc1,0.7%
8,CCCCn1c(N)c(N(CC(C)C)C(=O)c2ccc(Br)o2)c(=O)[nH]c1=O,-1.5%
9,Cc1ccc(OCC(=O)N2CCN(S(=O)(=O)c3ccc(Cl)s3)CC2)cc1C,2.3%
10,CCCCCN(C(=O)NC(=O)Nc1ccccc1C)S(C)(=O)=O,7.5%
11,CCc1nc2ccc(C(=O)NCCNC(C)=O)cn2c1N(CC)Cc1cccc(Br)c1,-0.2%
12,CCN(CC)CCCN1C(=O)C(=O)/C(=C(/O)c2c(C)nc3ccccn23)C1c1ccc(C)o1 (stereo unspecified),1.3%
13,COC(=O)C1=CN(c2c(C)cc(C)cc2C)C(N)=C(C#N)C1c1cccc(F)c1 (stereo unspecified),1.1%
14,CCCCc1ccc(NC(=O)NCc2cccnc2)cc1,-0.3%
15,O=C(NCCCN1CCN(c2ccc(F)cc2)CC1)Nc1ccc([N+](=O)[O-])cc1,90.9% (active)
16,O=C(NCCNc1ccc([N+](=O)[O-])cc1)c1cccc2c(Br)cccc12,77.6% (active)
17,COc1cc(C(=O)NCc2cc3cc(Cl)ccc3n2C)cc(OC)c1OC,0.7%
18,CC(=O)Nc1ccc(C(=O)OCC(=O)Nc2ccc([N+](=O)[O-])cc2C(F)(F)F)cc1,36.6%
19,COc1ccc(Sc2ccc(NC(=O)c3cccc(Cl)c3)cc2C#N)cc1,80.5% (active)
20,CC1(C)S[C@@H]2[C@H](NC(=O)COc3ccccc3)C(=O)N2C1C(=O)OCc1ccccc1 (stereo partly specified),2.2%
21,Cc1ccc2c(c1)C1CN(C)CCC1N2S(=O)(=O)c1ccc(Oc2ccc([N+](=O)[O-])cc2)cc1 (stereo unspecified),83.1% (active)
22,CCN1/C(=C\c2ccc3ccccc3[n+]2CC)Sc2cc(C)ccc21,101% (active)
23,COC(=O)C1C(=O)NCC1c1ccc(OC)cc1 (stereo unspecified),1.1%

row,Structure (SMILES),inhibition
1,CC(C)OCCCNc1ncnc2c1[nH]c1ccc(F)cc12,88.4% (active)
2,CCC(=O)OCc1c(C(F)(F)F)nn(C)c1Oc1cccc(C(F)(F)F)c1,1.5%
3,N#Cc1c(NC(=O)CCCN2C(=O)c3ccccc3C2=O)oc(-c2ccccc2)c1-c1ccccc1,-0.2%
4,O=C1c2ccccc2C(Nc2ccc3c(c2)OCCO3)N1Cc1ccco1 (stereo unspecified),3%
5,C[C@H]1CN([C@@H](C)CO)C(=O)CCCn2cc(nn2)CO[C@@H]1CN(C)S(=O)(=O)c1ccccc1C#N,-0.4%
6,COc1ccc(S(=O)(=O)NCC2CCCN(C(=O)c3occc3C)C2)cc1 (stereo unspecified),-0.5%
7,COc1ccc(NC(=O)CSc2ccc(-c3ccco3)nn2)c(OC)c1,0.7%
8,CCCNC(=O)NCc1ccc(N2CCCC2=O)cc1,2.2%
9,COc1cc(C(=O)NNC(=O)CN2C(=O)NC3(CCCC3)C2=O)cc(OC)c1OC,-0.8%
10,CSCCC(NC(=O)c1cc([N+](=O)[O-])cc([N+](=O)[O-])c1)c1nc2ccccc2[nH]1 (stereo unspecified),50.8% (active)
11,CCCN(C(=O)c1nc2nccc(C)n2n1)c1c(N)n(Cc2ccccc2)c(=O)[nH]c1=O,-2.3%
12,FC(F)(F)c1cccc(NC(=S)Nc2cccc(Cl)c2)c1,97.6% (active)
13,Cc1nc2nc(SCC(=O)c3ccccc3)[nH]c2cc1Br,9.9%
14,COc1ccc(C(=O)c2c(C)oc3cc([N+](=O)[O-])c(O)c([N+](=O)[O-])c23)cc1,3.3%
15,COc1ccc(OCCNS(=O)(=O)Cc2ccccc2)cc1,0.9%
16,CCOC(=O)N1CCN(C(=O)c2ccc3c(c2)N(Cc2ccc(C)cc2)CCS3)CC1,89% (active)
17,CCCCn1c(N)c(N(CCC(C)C)C(=O)COC(=O)c2cccnc2OCC)c(=O)[nH]c1=O,0.7%
18,OC(c1ccccc1)(c1ccccc1)C1CCN(CCCOc2ccccc2)CC1,4.5%
19,Cc1ccc(C2CCN(C(=S)Nc3cccc(Cl)c3)C2)cc1 (stereo unspecified),14.6%
20,CCc1nc2c(OCc3ccc(F)c(F)c3)cccn2c1N(C)C(=O)c1ccco1,-2.8%
21,O=C(O)c1ccc([N+](=O)[O-])cc1Sc1ccsc1,0.7%
22,CCc1ccc(C(=O)CSc2nnc(C)c(=O)[nH]2)cc1,0.8%
